# Data as given in the supplement of paper PMC6411743.
# ± gives the standard deviation of the averaged measurements. About 6,500 targets were measured; listed, in parts, are those with the largest changes and a random draw of the rest.
# Compound: Nc1ncnc2c1ncn2[C@@H]1O[C@H](COP(=O)(O)OP(=O)(O)OP(=O)(O)O)[C@@H](O)[C@H]1O [adenosine triphosphate]
# Test: NP40-soluble protein abundance relative to vehicle (solubility fold change) (ratio); higher = more soluble protein in presence of ATP
# Outline: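 Across three independent experiments, values are fold changes against the detergent-processed vehicle for each replicate, based on vsn-normalised intensities. The samples were Jurkat crude lysate treated with eight concentrations (0.1 to 10 mM) for 10 min at room temperature and then 3 min at 37 °C. Lysate was solubilised with 0.8% NP40 and benzonase, ultracentrifuged, and the supernatant analysed by TMT-labelled LC-MS/MS.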
# Sequence of UniProt Q9NR46 (Q9NR46 whole entry, one chain of several): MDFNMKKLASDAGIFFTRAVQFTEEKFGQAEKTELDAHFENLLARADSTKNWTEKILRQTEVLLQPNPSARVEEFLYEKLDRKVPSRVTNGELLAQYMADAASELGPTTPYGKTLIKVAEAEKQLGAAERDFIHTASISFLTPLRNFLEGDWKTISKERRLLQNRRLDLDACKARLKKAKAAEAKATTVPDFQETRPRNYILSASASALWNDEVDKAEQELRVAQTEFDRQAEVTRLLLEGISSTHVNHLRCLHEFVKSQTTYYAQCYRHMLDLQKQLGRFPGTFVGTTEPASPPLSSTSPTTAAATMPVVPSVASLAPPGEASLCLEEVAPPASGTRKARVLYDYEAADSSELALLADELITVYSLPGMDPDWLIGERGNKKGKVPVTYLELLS
# Sequence of UniProt Q8WV92 (Q8WV92 whole entry, one chain of several): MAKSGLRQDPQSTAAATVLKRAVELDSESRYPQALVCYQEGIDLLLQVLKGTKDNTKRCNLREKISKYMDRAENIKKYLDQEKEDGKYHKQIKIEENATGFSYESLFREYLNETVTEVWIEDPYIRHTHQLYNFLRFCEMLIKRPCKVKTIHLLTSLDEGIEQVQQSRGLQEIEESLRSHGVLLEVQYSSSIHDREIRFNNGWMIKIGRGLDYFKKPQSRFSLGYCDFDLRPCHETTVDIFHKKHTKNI
# Sequence of UniProt Q8NC42 (Q8NC42 whole entry, one chain of several): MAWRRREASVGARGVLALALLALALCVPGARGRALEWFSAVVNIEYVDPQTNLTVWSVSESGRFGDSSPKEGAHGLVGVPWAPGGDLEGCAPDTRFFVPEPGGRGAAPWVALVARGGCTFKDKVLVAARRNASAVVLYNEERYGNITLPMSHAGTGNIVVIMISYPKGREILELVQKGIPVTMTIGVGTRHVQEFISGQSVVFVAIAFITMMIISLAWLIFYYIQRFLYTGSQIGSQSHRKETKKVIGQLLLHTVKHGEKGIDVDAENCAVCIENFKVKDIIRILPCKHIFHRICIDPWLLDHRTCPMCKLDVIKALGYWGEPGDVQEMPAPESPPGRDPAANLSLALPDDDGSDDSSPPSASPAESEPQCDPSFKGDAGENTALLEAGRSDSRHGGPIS
# Sequence of UniProt Q9NZ72 (Q9NZ72 whole entry, one chain of several): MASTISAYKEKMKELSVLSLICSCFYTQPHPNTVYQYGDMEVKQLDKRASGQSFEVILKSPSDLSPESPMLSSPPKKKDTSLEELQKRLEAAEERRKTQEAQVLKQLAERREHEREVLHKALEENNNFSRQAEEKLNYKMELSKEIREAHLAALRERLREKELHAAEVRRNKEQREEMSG
# Sequence of UniProt Q9BRQ6 (Q9BRQ6 whole entry, one chain of several): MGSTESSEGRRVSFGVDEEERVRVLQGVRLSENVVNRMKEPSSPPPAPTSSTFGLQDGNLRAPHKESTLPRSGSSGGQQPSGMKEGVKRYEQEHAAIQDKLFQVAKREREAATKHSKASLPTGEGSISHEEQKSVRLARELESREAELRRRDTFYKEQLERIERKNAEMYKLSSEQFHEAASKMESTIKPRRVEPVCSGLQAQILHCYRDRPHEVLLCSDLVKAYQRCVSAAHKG
# Sequence of UniProt O43237 (O43237 whole entry): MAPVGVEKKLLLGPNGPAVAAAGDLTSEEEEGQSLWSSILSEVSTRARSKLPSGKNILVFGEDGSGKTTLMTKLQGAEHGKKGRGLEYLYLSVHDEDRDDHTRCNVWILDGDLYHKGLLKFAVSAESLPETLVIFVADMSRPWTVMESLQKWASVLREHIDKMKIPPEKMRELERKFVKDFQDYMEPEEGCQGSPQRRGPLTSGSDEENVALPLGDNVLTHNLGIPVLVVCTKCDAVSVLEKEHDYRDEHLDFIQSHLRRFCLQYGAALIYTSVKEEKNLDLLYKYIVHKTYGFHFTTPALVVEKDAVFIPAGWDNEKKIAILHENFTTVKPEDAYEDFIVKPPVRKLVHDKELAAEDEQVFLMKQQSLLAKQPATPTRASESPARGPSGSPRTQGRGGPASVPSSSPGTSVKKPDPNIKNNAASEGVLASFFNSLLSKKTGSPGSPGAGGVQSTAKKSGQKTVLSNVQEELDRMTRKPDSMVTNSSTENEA
# Sequence of UniProt O15533 (O15533 whole entry, one chain of several): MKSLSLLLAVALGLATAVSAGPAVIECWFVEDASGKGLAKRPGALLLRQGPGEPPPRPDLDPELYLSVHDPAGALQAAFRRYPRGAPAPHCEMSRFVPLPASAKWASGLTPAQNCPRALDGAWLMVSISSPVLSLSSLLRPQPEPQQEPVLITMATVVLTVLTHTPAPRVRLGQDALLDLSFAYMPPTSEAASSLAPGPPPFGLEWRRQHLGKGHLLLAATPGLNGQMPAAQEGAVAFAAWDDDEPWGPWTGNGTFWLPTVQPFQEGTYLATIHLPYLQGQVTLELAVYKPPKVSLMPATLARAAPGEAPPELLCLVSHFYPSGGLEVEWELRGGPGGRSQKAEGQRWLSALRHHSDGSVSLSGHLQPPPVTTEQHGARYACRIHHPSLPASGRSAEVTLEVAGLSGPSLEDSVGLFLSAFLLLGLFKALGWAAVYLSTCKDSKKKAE
# Sequence of UniProt Q96HP4 (Q96HP4 whole entry, one chain of several): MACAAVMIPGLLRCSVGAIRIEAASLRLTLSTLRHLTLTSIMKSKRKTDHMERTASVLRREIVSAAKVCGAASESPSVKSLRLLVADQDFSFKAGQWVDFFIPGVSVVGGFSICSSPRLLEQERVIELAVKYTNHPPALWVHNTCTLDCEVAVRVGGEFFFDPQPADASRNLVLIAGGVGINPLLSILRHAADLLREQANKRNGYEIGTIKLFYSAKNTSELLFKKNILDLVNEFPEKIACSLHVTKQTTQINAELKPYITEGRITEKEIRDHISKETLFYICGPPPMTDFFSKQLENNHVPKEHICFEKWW
# Sequence of UniProt O75943 (O75943 whole entry, one chain of several): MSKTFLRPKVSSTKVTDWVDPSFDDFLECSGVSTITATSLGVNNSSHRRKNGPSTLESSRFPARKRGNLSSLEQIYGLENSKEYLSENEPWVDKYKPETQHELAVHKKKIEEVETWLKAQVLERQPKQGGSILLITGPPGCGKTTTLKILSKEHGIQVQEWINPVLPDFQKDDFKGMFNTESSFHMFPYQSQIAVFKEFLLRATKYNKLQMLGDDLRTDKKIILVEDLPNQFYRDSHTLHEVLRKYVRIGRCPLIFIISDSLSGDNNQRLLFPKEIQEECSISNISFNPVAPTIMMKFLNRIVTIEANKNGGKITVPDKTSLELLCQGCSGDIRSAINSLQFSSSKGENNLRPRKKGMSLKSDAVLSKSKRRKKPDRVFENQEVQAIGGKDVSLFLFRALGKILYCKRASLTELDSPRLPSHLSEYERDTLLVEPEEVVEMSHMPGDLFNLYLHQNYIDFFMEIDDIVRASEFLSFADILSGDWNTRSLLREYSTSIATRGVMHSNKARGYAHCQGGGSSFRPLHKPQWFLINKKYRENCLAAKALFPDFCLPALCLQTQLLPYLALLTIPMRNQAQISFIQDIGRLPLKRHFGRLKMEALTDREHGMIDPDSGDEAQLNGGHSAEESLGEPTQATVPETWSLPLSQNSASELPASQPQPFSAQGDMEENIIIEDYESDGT
# Sequence of UniProt Q96BT3 (Q96BT3 whole entry, one chain of several): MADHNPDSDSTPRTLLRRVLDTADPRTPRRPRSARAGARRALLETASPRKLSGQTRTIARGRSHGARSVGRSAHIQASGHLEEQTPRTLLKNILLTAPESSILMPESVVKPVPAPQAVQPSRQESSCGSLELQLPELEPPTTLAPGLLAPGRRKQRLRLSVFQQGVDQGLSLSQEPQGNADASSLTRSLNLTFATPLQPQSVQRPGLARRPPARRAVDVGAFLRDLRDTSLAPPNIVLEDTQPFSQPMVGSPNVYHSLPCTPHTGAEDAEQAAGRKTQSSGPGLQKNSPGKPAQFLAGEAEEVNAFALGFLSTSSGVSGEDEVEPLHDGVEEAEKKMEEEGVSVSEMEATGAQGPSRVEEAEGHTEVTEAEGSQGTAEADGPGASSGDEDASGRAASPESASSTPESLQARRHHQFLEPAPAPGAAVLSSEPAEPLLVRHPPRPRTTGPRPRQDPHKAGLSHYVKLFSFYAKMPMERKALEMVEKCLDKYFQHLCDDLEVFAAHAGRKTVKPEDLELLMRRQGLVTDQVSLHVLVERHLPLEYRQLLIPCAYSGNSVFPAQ
# Sequence of UniProt Q12857 (Q12857 whole entry, one chain of several): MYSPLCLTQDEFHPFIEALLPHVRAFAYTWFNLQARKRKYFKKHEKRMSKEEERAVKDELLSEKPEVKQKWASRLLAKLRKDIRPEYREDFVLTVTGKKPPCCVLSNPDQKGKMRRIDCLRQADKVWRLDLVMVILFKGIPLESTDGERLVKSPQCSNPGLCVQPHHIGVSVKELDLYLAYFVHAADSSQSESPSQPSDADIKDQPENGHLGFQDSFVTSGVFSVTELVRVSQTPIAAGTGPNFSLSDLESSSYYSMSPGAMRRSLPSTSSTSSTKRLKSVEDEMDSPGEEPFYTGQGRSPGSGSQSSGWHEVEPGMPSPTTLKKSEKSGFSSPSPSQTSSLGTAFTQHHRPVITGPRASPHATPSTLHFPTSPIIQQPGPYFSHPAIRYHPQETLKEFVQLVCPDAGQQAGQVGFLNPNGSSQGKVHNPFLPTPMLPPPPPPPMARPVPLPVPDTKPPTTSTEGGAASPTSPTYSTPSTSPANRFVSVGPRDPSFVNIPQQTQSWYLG
# Sequence of UniProt P04406 (P04406 whole entry, looked up, one chain of several): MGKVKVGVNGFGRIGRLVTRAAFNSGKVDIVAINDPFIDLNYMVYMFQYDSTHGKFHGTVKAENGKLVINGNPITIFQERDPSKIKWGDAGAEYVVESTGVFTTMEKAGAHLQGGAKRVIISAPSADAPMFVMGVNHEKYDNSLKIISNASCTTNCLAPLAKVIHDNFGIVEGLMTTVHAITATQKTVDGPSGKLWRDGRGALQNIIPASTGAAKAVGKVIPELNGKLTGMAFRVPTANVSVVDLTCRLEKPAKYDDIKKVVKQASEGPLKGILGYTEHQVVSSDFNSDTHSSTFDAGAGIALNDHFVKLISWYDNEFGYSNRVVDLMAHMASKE
Target,NP40-soluble protein abundance (concentration: 1mM),NP40-soluble protein abundance (concentration: 2mM),NP40-soluble protein abundance (concentration: 4mM),NP40-soluble protein abundance (concentration: 6mM),NP40-soluble protein abundance (concentration: 8mM),NP40-soluble protein abundance (concentration: 10mM)
H7C3Q6|Q8WV92|B8ZZL5 (UniProt Q8WV92),1.85 ± 0.55,1.9 ± 0.66,1.92 ± 0.67,1.9 ± 0.76,1.97 ± 0.67,1.94 ± 0.67
B4DHE8|Q96DH6 (UniProt Q96DH6),1.02 ± 0.045,1.02 ± 0.058,0.994 ± 0.065,0.993 ± 0.08,0.983 ± 0.071,0.972 ± 0.079
F8W057|Q9GZN1|Q9GZN1-2 (UniProt Q9GZN1),1.07 ± 0.034,1.11 ± 0.034,1.1 ± 0.065,1.03 ± 0.089,1.2 ± 0.028,1.17 ± 0.089
B1AKN5|B1AKN7|B1AKN8|Q12857|Q12857-3|Q12857-4|B1AKN6|S4R3K4|Q12857-2 (UniProt Q12857),1.22 ± 0.072,1.08 ± 0.11,1.12 ± 0.081,1.21 ± 0.13,0.995 ± 0.072,1.13 ± 0.033
F5GWN5|O00750 (UniProt O00750),0.994 ± 0.022,1.03 ± 0.025,1.05 ± 0.013,1.02 ± 0.039,1.03 ± 0.028,1.03 ± 0.051
C9JLB7|Q96HP4 (UniProt Q96HP4),1.09 ± 0.083,1.1 ± 0.1,1.06 ± 0.075,1.12 ± 0.17,1.17 ± 0.14,1.05 ± 0.042
K7ENL9|Q96DM3 (UniProt Q96DM3),1.04 ± 0.097,0.984 ± 0.027,1.02 ± 0.029,1.02 ± 0.058,1.02 ± 0.061,0.985 ± 0.03
J9JID7|Q03252 (UniProt Q03252),1 ± 0.066,0.943 ± 0.063,1.01 ± 0.065,1.06 ± 0.037,1.03 ± 0.047,1.09 ± 0.059
J3KP06|Q8WWI1|Q8WWI1-2|Q8WWI1-3|Q8WWI1-4 (UniProt Q8WWI1),1.31 ± 0.026,1.41 ± 0.07,1.57 ± 0.067,1.65 ± 0.07,1.77 ± 0.057,1.96 ± 0.042
E7EQI7|Q12768 (UniProt Q12768),1.06 ± 0.1,1.06 ± 0.075,1.05 ± 0.076,0.962 ± 0.11,1.07 ± 0.068,1.02 ± 0.05
A0A0A0MSV9|A0A0G2JH37|A0A0G2JKZ1|A2AB90|O15533|O15533-2|O15533-3 (UniProt O15533),1.04 ± 0.066,1.02 ± 0.067,0.986 ± 0.028,0.968 ± 0.047,0.99 ± 0.085,0.984 ± 0.088
E9PB61|Q86V81 (UniProt Q86V81),1.04 ± 0.094,1.09 ± 0.07,1.22 ± 0.13,1.44 ± 0.15,1.53 ± 0.13,1.66 ± 0.24
DYNC1LI2 (UniProt O43237),0.947 ± 0.049,0.939 ± 0.049,0.905 ± 0.047,0.959 ± 0.14,0.92 ± 0.075,0.932 ± 0.032
H3BTR4|Q96BT3 (UniProt Q96BT3),1.32 ± 0.023,1.41 ± 0.13,1.52 ± 0.21,1.72 ± 0.23,1.68 ± 0.17,1.87 ± 0.17
B1AJY7|O75832 (UniProt O75832),1 ± 0.082,0.973 ± 0.031,0.955 ± 0.065,0.977 ± 0.076,0.947 ± 0.056,0.863 ± 0.043
A0A0A0MTB8|Q8NI36 (UniProt Q8NI36),1.21 ± 0.057,1.37 ± 0.057,1.68 ± 0.13,1.86 ± 0.23,2.12 ± 0.14,2.17 ± 0.17
B1AK44|Q9UI95 (UniProt Q9UI95),0.999 ± 0.022,0.937 ± 0.037,0.978 ± 0.024,1.01 ± 0.087,1.05 ± 0.086,0.993 ± 0.059
A0A0B4J1Z1|C9JAB2|Q16629|Q16629-2|Q16629-3|Q16629-4 (UniProt Q16629),1.7 ± 0.28,1.77 ± 0.28,1.89 ± 0.28,2.04 ± 0.31,1.98 ± 0.38,2.09 ± 0.36
I3L0W4|Q96F10 (UniProt Q96F10),0.98 ± 0.13,0.932 ± 0.07,0.962 ± 0.073,0.963 ± 0.064,0.94 ± 0.025,0.944 ± 0.035
HMGN4 (UniProt O00479),0.97 ± 0.35,1.27 ± 0.44,1.22 ± 0.47,1.67 ± 0.86,1.63 ± 0.72,2.97 ± 2.3
MYO1G (UniProt B0I1T2),3.09 ± 0.27,3.32 ± 0.48,3.48 ± 0.58,3.19 ± 0.4,3.7 ± 0.64,3.52 ± 0.5
E7EUT5|P04406 (UniProt P04406),1.01 ± 0.012,0.959 ± 0.074,0.9969 ± 0.0069,0.939 ± 0.043,0.954 ± 0.024,0.944 ± 0.059
F8W060|Q9BZF1 (UniProt Q9BZF1),0.936 ± 0.018,0.933 ± 0.035,0.939 ± 0.018,0.927 ± 0.046,0.964 ± 0.013,0.959 ± 0.045
A0A0J9YW36|Q9NZ72|Q9NZ72-2 (UniProt Q9NZ72),1.03 ± 0.25,1.21 ± 0.52,0.979 ± 0.12,1.18 ± 0.36,0.945 ± 0.1,0.863 ± 0.05
DNAJC13 (UniProt O75165),1.15 ± 0.024,1.29 ± 0.095,1.3 ± 0.043,1.35 ± 0.12,1.68 ± 0.12,1.73 ± 0.22
F8WCD0|Q8NC42 (UniProt Q8NC42),0.964 ± 0.023,0.992 ± 0.013,1.08 ± 0.076,1.03 ± 0.029,0.945 ± 0.021,1 ± 0.076
B7ZBK4|Q92664 (UniProt Q92664),1.02 ± 0.021,1.03 ± 0.035,1 ± 0.042,0.9904 ± 0.0034,0.989 ± 0.026,0.976 ± 0.053
A0A0G2JPT5|O75943|O75943-2 (UniProt O75943),1.49 ± 0.28,1.59 ± 0.3,1.62 ± 0.32,1.7 ± 0.33,1.69 ± 0.28,1.65 ± 0.33
B7ZC38|Q9NR46 (UniProt Q9NR46),0.993 ± 0.015,0.977 ± 0.029,0.98 ± 0.033,0.981 ± 0.021,0.988 ± 0.056,0.936 ± 0.039
J3QTA6|Q9BRQ6 (UniProt Q9BRQ6),0.958 ± 0.12,0.921 ± 0.073,0.897 ± 0.087,0.925 ± 0.13,0.918 ± 0.093,0.874 ± 0.067
